Shown are actives, neighbours in structure and some others; about 1.7% of the full set was active somewhere.
PfHsp40 yeast – rescue of PfHsp40-mediated yeast toxicity; S. cerevisiae expressing PfHsp40, growth rescue, ATP luminescence; growth rescue, % at 12.5 µM; actives 0.68% (n = 340,000); AID 504582; in the data active means growth rescue above about 28%, passing the limit was not always enough;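 further: yeast W303a lacking pdr1 and pdr3 grown in galactose medium; growth measured after three days at 30 °C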
MazF activator – increases E. coli MazEF RNase cleavage of RNA; P0AE70; FAM/BHQ RNA-DNA oligo cleavage fluorescence, 5 h; activation, % at 20 µM; actives 0.32% (n = 350,000); AID 504720; in the data active means activation above about 50%
Target sequence (P0AE70 whole entry, looked up): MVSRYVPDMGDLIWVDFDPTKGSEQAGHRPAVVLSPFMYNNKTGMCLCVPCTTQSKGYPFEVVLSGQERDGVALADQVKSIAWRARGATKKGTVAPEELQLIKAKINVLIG
Vc quorum ag – quorum light induction in luxS cqsA deficient V. cholerae | V. cholerae BH1578 lux reporter, luminescence, 6 h | activation, % at 18.7 µM | actives 0.16% (n = 350,000) | AID 588436; in the data active means activation mostly above about 9.7%, no sharp cut-off
3CLpro inhibitor – SARS-CoV 3CLpro protease inhibition; P0C6X7; recombinant SARS-CoV 3CLpro, quenched FRET peptide cleavage; inhibition, % at 6 µM; actives 0.14% (n = 290,000); AID 1706; in the data active means inhibition above about 12%
BJeLR viability – kills HRASV12-expressing BJeLR cells | BJeLR (HRASV12) viability, CellTiter-Glo ATP luminescence, 48 h | actives 0.17% (n = 300,000) | inhibition, % (concentration not given with the values); in the data active means inhibition above about 50%
VHR inh abs – blocks human VHR1 dual specificity phosphatase. recombinant VHR phosphatase, pNPP absorbance. inhibition, % at 13.3 µM. actives 0.52% (n = 290,000). AID 1654; in the data active means inhibition above about 50%
Target sequence (P51452 whole entry, looked up): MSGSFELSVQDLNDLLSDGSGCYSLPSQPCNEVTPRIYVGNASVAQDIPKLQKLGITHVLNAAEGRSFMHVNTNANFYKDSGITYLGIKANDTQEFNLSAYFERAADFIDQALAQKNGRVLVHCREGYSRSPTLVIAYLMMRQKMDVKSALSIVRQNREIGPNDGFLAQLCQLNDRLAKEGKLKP
* = called active by the depositor; i = inactive; · = no result shown; + = active, no number.

SMILES	PfHsp40 yeast	MazF activator	Vc quorum ag	3CLpro inhibitor	BJeLR viability	VHR inh abs
O=[N+]([O-])c1ccc(NC2CCCC2)c2ccncc12	1	62*	0	0	-3	26
O=C(NC1CCN(C(=O)Nc2ccccc2)CC1)C1CCCCC1	0	9	i	-2	2	52*
O=[N+]([O-])c1ccccc1N/N=C\c1ccccc1F	1	23	0	4	8	10
COc1ccc(C(=O)Nc2ccccc2-c2nnn(CC(=O)NCc3ccco3)n2)cc1	-1	-2	-1	-2	-3	21
COc1ccc(CC(=O)OC(C)C(=O)c2ccc(C)cc2)cc1 (configuration not stated)	-1	2	3	5	6	-19
COc1cc(CNC(=O)C2CC(O)CN2C(=O)Nc2ccccc2)cc(OC)c1OC (configuration not stated)	·	3	0	·	·	·
CCCCCCCCCCCCN1[C@@H](CC(=O)O)c2cc(F)ccc2S1(=O)=O	49*	-2	-2	·	15	·
Cc1ccc(NC(=O)CSc2nnnn2C2CC2)cc1S(=O)(=O)N1CCOCC1	0	2	i	·	·	·
O=C(CN1C(=O)CC(c2ccccc2)=Nc2ccccc21)NCc1ccccc1	119*	2	i	5	-1	4
CCCOc1cccc(-c2nn(-c3ccccc3)cc2/C=C(\C#N)C(=O)NCCCn2ccnc2)c1	45*	-26	-1	7	-13	17
CCC(=O)NC(=S)NNC(=O)c1ccc(OC)cc1	6	5	-1	5	5	20
CCOC(=O)Nc1ccc2c(c1)N(C(=O)CCN(CC)CC)c1ccccc1CC2	1	8	-1	1	-2	50*
CSCC[C@H](NC(=O)[C@@H]1Cc2ccccc2CN1)C(=O)Nc1ccc2c(c1)OCO2	0	-5	0	-5	2	-57
O=C(NNC(=O)c1csc(-c2cccs2)n1)c1ccc(Cl)cc1	·	·	-3	·	·	·
CC1=C(C(=O)N(C)C)CC(CC(=O)NC2CCCC2)C(=O)N1Cc1ccc(F)cc1 (configuration not stated)	·	7	-1	·	·	·
O=C(Cc1ccccc1)NNC1CC(=O)N(c2ccc(Cl)cc2)C1=O (configuration not stated)	0	1	0	1	·	53*
CCc1cccc(CC)c1NC(=O)c1ccccc1	0	5	i	2	13	-2
O=C(N/N=C/c1cccc([N+](=O)[O-])c1)c1cccc(Br)c1	0	9	0	-3	-16	10
CCC(=O)NC(c1cc(Cl)c2cccnc2c1O)C(C)C (configuration not stated)	247*	10	i	·	·	·
COc1ccc2nc(C)cc(SCC(=O)NNC(=O)COc3ccc(C)cc3)c2c1	0	51*	·	5	-5	41
O=c1[nH]c2ccc(Br)cc2c(=O)o1	·	-4	-1	·	·	·
C=CCC(C(=O)OC)(C(=O)OC)c1ccc([N+](=O)[O-])cc1[N+](=O)[O-]	-1	3	i	0	-13	26
Cc1cc2oc(=O)cc(CN3CCOCC3)c2cc1Cl	-1	5	2	-3	4	54*
Fc1ccccc1COc1ccc(Br)cc1CNCc1ccncc1	242*	-6	0	4	-6	4
Cc1ccc(OCC(=O)OCC(=O)NC2CCCCCC2)cc1C	·	-3	i	·	·	·
SMILES	PfHsp40 yeast	MazF activator	Vc quorum ag	3CLpro inhibitor	BJeLR viability	VHR inh abs
CN(Cc1cnc2nc(N)nc(N)c2n1)c1ccc(C(=O)N[C@@H](CCC(=O)O)C(=O)O)cc1	5	5	-1	·	76*	·
Cc1cc2nc(C)n(CCCNC(=O)Nc3ccc(C#N)cc3)c2cc1C	0	8	0	-3	11	47
CC1(C)CC(NC(=O)c2ccc(Cl)cc2)CC(C)(C)N1	1	2	i	-4	8	36
CC(C)C1S/C(=N/N=C/c2ccco2)NC1=O (configuration not stated)	58*	-1	-2	0	-4	10
O=C(N/N=C/c1c[nH]c2ccccc12)c1ccccc1Cl	0	5	1	-1	-2	57*
C/C(CCc1ccc2c(c1)OCO2)=N\NC(=S)NC(C)C	0	-7	i	2	-11	23
O=c1c2ccccc2c(C=Nc2ccc(O)cc2)c(O)n1Cc1ccccc1	1	+	0	4	-2	-16
O=C(NCCc1ccccc1)c1ccc(Cl)c(S(=O)(=O)N2CCOCC2)c1	2	3	i	3	-4	0
CC(C)C(=O)Nc1nnc(CCN2CCOCC2)s1	-1	-1	0	3	-13	51*
CCOc1ccc2c(c1)c1nc3ccccc3nc1n2C	0	98*	-6	2	0	17
CNc1nc(NCc2ccccc2)c2ccccc2n1	-1	30	i	-4	-7	-2
CCc1nc2ccc(C(=O)NCc3ccccc3OC)cn2c1N(C)Cc1ccc(OC)cc1	·	·	i	·	·	·
CCC(=O)NC(c1cc(Cl)c2cccnc2c1O)C1CC1 (configuration not stated)	9	2	i	·	·	·
O=C(Nc1ccccn1)c1ccc(C(=O)Nc2ccccn2)cc1	1	4	0	0	0	8
O=C(O)CC/C(=N/Nc1ccc([N+](=O)[O-])cc1)C(=O)O	135*	6	0	2	4	-4
OC(c1ccco1)c1nc(-c2ccc(F)c(Cl)c2)cs1 (configuration not stated)	·	·	-1	·	·	·
Fc1ccc(Nc2nnc(-c3ccncc3)s2)cc1Cl	·	·	0	·	·	·
CCC(C)NC(=O)Cn1nc(Cc2ccncc2)c2ccccc2c1=O (configuration not stated)	-1	6	1	3	11	21
O=C(Cc1ccc(F)cc1)Nc1ccc(Cl)cn1	2	-1	1	6	1	60*
C[C@@H]1C[C@@H]([C@H](O)CC2CC(=O)NC(=O)C2)C(=O)[C@@H](C)C1	40*	6	0	·	·	·
CC1=NN(c2ccccc2)C(=O)C1C(=O)c1cc([N+](=O)[O-])cc([N+](=O)[O-])c1 (configuration not stated)	-2	-2	2	3	-1	2
COc1ccc2c(c1)C(c1cccs1)=NNC(c1ccncc1)=N2	1	242*	i	-3	2	44
CCOc1cc(C(=S)N2CCOCC2)ccc1OC(=O)c1ccc(C)cc1	0	-4	0	-3	5	-10
COc1ccc(NC(=O)c2cc(-c3ccco3)on2)cc1OC	-1	5	0	0	-8	53*
